# The list is not random: actives were taken first. Their share in the collection is about 2.5%.
# PG9 binder: small molecules binding HIV-1 gp120 antibody PG9. inhibition, % at 6.7 µM. TR-FRET gp120-PG9 antibody binding. AID 624416. 0.43% of 360,000 active; in the data active = inhibition above about 8.5%
# ABCB6 inh MLPCN: inhibitors of human ABC transporter ABCB6; Q9NP58; K562-ABCB6 porphyrin accumulation, flow cytometry, 1 h; hits give low values; fluorescence ratio to DMSO, % at 10 µM; 0.19% of 360,000 active;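 active = fluorescence ratio to DMSO below 75%, the collection mean minus 3 SD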;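 also: signal is porphyrin accumulated inside mitochondria; 100% equals median channel fluorescence of DMSO control wells; lower ratio means ABCB6 inhibition with less porphyrin fluorescence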
# Target sequence (Q9NP58 whole entry, looked up): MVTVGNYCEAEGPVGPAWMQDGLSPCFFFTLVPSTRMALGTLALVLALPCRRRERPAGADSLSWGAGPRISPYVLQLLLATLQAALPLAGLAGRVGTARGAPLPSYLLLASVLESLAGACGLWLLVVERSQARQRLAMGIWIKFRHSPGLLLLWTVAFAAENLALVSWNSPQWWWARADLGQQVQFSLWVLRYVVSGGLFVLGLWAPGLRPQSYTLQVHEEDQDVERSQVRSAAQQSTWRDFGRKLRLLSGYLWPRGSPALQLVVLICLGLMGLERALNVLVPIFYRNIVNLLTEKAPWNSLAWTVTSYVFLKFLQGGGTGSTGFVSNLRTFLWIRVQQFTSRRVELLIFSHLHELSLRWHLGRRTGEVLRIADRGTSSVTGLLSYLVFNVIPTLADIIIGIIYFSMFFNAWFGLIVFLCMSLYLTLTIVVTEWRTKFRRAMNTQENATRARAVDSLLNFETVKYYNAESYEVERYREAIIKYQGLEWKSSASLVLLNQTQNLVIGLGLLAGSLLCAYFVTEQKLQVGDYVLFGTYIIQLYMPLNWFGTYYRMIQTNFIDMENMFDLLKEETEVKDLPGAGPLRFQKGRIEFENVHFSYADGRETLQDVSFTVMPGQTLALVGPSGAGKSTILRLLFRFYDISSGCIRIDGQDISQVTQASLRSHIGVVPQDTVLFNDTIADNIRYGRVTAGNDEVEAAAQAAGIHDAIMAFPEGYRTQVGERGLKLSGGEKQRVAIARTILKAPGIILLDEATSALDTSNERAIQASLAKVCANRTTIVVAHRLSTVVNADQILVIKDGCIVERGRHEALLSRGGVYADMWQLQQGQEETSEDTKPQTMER
# rCAG binder: r(CAG) repeat RNA binding; TO-PRO-1 dye displacement fluorescence; inhibition, % at 3 µM; 1.3% of 370,000 active;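 active = inhibition above the plate cutoff, the mean of all test compounds on that plate plus 3 SD, cut at about 35% in these data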;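 also: 0% = DMSO alone and 100% = 100 µM mitoxantrone as full dye displacement; higher means more dye released from RNA so lower well fluorescence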
# Exocytosis inh: blocks lytic granule exocytosis | TALL-104 LAMP-1 surface exposure, flow cytometry; cells stimulated with thapsigargin and PMA | inhibition, % at 10 µM | 0.66% of 360,000 active;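 active = inhibition above about 55%, limit read from the data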
# rCAG binder conf: r(CAG) RNA repeat binding, confirmation; shares compounds with rCAG binder; TO-PRO-1 dye displacement fluorescence; inhibition, % at 3 µM; 70% of 4,300 active;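 active = inhibition above a per-plate cutoff, the mean inhibition of sample wells plus 3 SD, cut at about 35% in these data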;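 also: loss of TO-PRO-1 fluorescence as compound displaces dye from 1x1 AA loop RNA; 0% = DMSO only wells and 100% = 100 µM mitoxantrone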
# dCAG dye counter: DNA CAG dye complex inhibition counter-screen; shares compounds with rCAG binder; d(CAG) DNA oligo TO-PRO-1 dye displacement, fluorescence; inhibition, % at 3 µM; 94% of 4,300 active;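 active = inhibition above its plate's cutoff, the mean test-well inhibition plus 3 SD, cut at about 4.8% in these data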;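 also: 0% = DNA dye mix with DMSO and 100% = 100 µM mitoxantrone; hits displace the dye from DNA and so lower well fluorescence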
# DNA CAG DR: DNA CAG dye complex inhibition, dose response counter-screen; shares compounds with rCAG binder; DNA CAG/GTC duplex TO-PRO-1 dye displacement fluorescence; IC50, µM; 20% of 250 active; AID 686960; in the data active = IC50 below about 10 µM
# An asterisk follows results filed as active; i = inactive; . = no result given.
SMILES,PG9 binder,ABCB6 inh MLPCN,rCAG binder,Exocytosis inh,rCAG binder conf,dCAG dye counter,others
O=C(O)CCN1C(=O)/C(=C/c2ccc(-c3nc4ccccc4s3)o2)SC1=S,1,91,55*,98*,85*,53*,
CC(C)(C)S(=O)N1Cc2cc(C(=O)Nc3ccc(-c4ccccc4)cc3)nc(-c3cccc(-c4cc5ccccc5o4)c3)c2[C@@H]1CCO (stereo partly specified),-3,96,15,1,.,.,
O=[N+]([O-])c1cc(S(=O)(=O)O)cc([N+](=O)[O-])c1NN(c1ccccc1)c1ccccc1,-2,97,48*,-18,36*,11*,
CC(C)[C@H](Nc1nc(-c2ccccc2)nc2c1oc1ccccc12)C(=O)O,-1,93,58*,-2,42*,11*,
O=C(Nc1ccc(Cl)cc1)c1cc2c(cc1O)[nH]c1ccccc12,0,86,91*,21,85*,53*,
Cc1ccc(-n2ccc(=O)c(C(=O)Nc3ccc(S(=O)(=O)Nc4onc(C)c4C)cc3)n2)cc1,0,105,59*,3,46*,16*,
CCOc1ccc(-n2c(COc3ccc(Cl)cc3)nnc2SCC(=O)Nc2ccc(OCc3ccccc3)cc2)cc1,.,.,8,.,.,.,
CC1CCc2nc(/C(C#N)=C/c3ccncc3)sc2C1 (stereo unspecified),2,101,0,-2,.,.,
CCOC(=O)c1c(NC(=O)C2C3C=CC(C3)C2C(=O)O)sc2c1CCC(CC)C2 (stereo unspecified),2,98,38*,-2,64*,24*,
O=C(Nc1sc2c(c1C(=O)O)CCCCC2)c1ccccc1F,-1,103,36*,0,20,4,
Cc1ccc(OCC(=O)Nc2nnc(S(=O)(=O)N3CCCCC3)s2)cc1,0,109,50*,-2,41*,18*,
O=C(O)c1ccc(NS(=O)(=O)c2ccc3c(c2)C2C=CCC2C(c2ccccc2F)N3)cc1 (stereo unspecified),-1,102,88*,0,61*,27*,
O=C(CSc1nnc(-c2ccccc2)n1-c1ccc(Cl)cc1)NNC(=S)Nc1ccccc1,1,94,23,6,.,.,
CC1=NN(c2nc(-c3ccc(C)cc3)cs2)C(=O)C1N=Nc1cccc(O)c1 (stereo unspecified),1,92,37*,-1,49*,22*,
Cc1ccc(Nc2nnc(SC/C(O)=C(\C#N)c3nc4ccccc4[nH]3)s2)c(C)c1,0,104,39*,0,41*,16*,
COc1ccc(NC(=O)CCc2nnc3ccc(N4CCC(C)CC4)nn23)cc1,0,98,-6,-14,.,.,
CCOc1cc(/C=C2/C(=N)N3N=C(CC)SC3=NC2=O)ccc1OC(=O)c1ccco1,-1,101,22,-10,.,.,
Cc1cc(C)cc(OCC(=O)Nc2ccc3c(c2)C(=O)c2ccccc2C3=O)c1,-2,105,6,0,.,.,
O=C(O)COc1ccc(/C=N/NC(=O)c2cn(-c3ccccc3)nc2-c2ccccc2)cc1,1,92,43*,-4,35*,10*,
O=[N+]([O-])c1cc(Cl)cc(/C=N/NC(=S)Nc2ccc(S(=O)(=O)N3CCOCC3)cc2)c1O,-3,97,98*,7,88*,63*,
CCCc1cc(=O)oc2cc(C)cc(OCC(=O)Nc3cccnc3)c12,-1,102,1,-3,.,.,
CCN(CCNCC(O)COCc1ccc(Cl)cc1)c1cccc(C)c1 (stereo unspecified),-2,97,-4,44,.,.,
COc1ccc(Cc2nnc(SCC(=O)c3ccc(OC)cc3)o2)cc1,-3,99,-1,-2,.,.,
O=C(NCc1ccco1)c1ccccc1NS(=O)(=O)c1ccc(Br)s1,1,95,44*,0,48*,16*,
Cc1cccc(C(=O)Nc2ccc3c(c2)C(=O)NC3=O)c1,0,95,2,-3,.,.,
SMILES,PG9 binder,ABCB6 inh MLPCN,rCAG binder,Exocytosis inh,rCAG binder conf,dCAG dye counter,others
O=C(O)CN1C(=O)/C(=C/c2ccccc2Cl)Oc2ccccc21,0,97,39*,-3,35*,7.3*,
Cc1cc(OCC(=O)NNC(=S)NC(=O)c2ccc(Br)o2)ccc1Cl,-1,106,45*,4,69*,22*,DNA CAG DR=i
CCCCN(C)c1c(C)nc2ccc(C(=O)NCc3cccs3)cn12,0,103,-2,-20,.,.,
CCc1nc2ccc(C(=O)Nc3cc(-c4ccccc4)ccc3OC)cn2c1N(C)CCC(C)C,-1,99,13,0,.,.,
COc1cc(/C=C/c2ccc3cccc(O)c3n2)ccc1O,-2,97,20,-8,.,.,
CCN(CC)c1ccc(/C=N/NC(=O)Cc2nnc(NC(=O)Nc3ccccc3)s2)cc1,-1,115,60*,2,40*,27*,
CCOC(=O)C1=C(N)n2c(s/c(=C\c3ccco3)c2=O)=C(C(=O)OCC)C1c1ccco1 (stereo unspecified),.,100,.,2,.,.,
O=C(O)c1cc(NC(=O)c2ccc([N+](=O)[O-])cc2)cc(NC(=O)c2ccc([N+](=O)[O-])cc2)c1,0,93,50*,-7,34,7.2*,
O=C(O)c1cccc(NC(=O)c2ccc(Cl)c(S(=O)(=O)N3CCCCCC3)c2)c1,-2,236,35*,1,32,5.4*,
CCOc1cc(/C=C2\C(=O)N(c3ccc(C(N)=O)cc3)N=C2C)ccc1OC(=O)c1cccs1,.,100,.,31,.,.,
O=C(O)C1CCC(Cn2c(SCc3cc(=O)n4cc(Cl)ccc4n3)nc3ccsc3c2=O)CC1 (stereo unspecified),-1,98,-1,-2,.,.,
CCOC(=O)c1sc(N2C(=O)C(O)=C(C(=O)c3ccco3)C2c2ccc(C)o2)nc1C (stereo unspecified),-1,104,44*,-15,59*,21*,
Cc1ccc2nc(-c3cccc(Br)c3)c(Cc3ccccc3C(F)(F)F)n2c1,-2,107,35*,0,22,4.8*,
O=C(CSC1=NS(=O)(=O)c2cc(F)ccc2N1)Nc1ccc(F)cc1,-1,96,24,20,.,.,
CCN(CC)S(=O)(=O)c1ccc(N2CCOCC2)c(NC(=O)C23CC4CC(CC(Cl)(C4)C2)C3)c1,-2,105,-1,9,.,.,
Cn1cnnc1Sc1ccc(/C=C(\CCC(=O)O)c2nc3ccccc3s2)cc1[N+](=O)[O-],-2,105,16,-1,.,.,
Cc1cc(=O)oc2cc(OCC(=O)N3CCC(C(N)=O)CC3)ccc12,1,102,3,0,.,.,
CCc1oc2ccccc2c1C(=O)c1cc(Br)c(O)c(Br)c1,0,101,57*,2,63*,17*,
O=C1/C(=C/c2ccc(O)cc2)SC(=S)N1Cc1cccnc1,-2,113,4,-4,.,.,
CS(=O)(=O)c1ccc(-c2nnc(NC(=O)c3ccc(S(=O)(=O)N4CCCC4)cc3)o2)cc1,-1,96,36*,-3,16,4.7*,
COC(=O)C1=C(O)/C(=C\c2ccc(CNC(=O)C(=O)Nc3ccc(C)c(C)c3)o2)N=C1C,-3,100,56*,-1,24,12*,
O=C(CCN1C(=O)c2ccccc2C1=O)Nc1ccc(-c2nc3ccccc3s2)cc1,-3,104,0,2,.,.,

# Source: PubChem (several laboratories)
